NS1 inh = inhibitors of influenza NS1 protein function. Potency, µM (highest dose often 46.1 µM), inactives show at the highest dose activity, positive = more growth. AID 2326. hit rate 0.4% among 270,000; calls by dose curve; also: actives are rising curves; nearly all actives have a fitted effect of over 50% in size
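OD600 was taken as the measure of yeast growth restored by compound in an NS1-expressing S. cerevisiae strain. Cells had been washed out of glucose medium and diluted 1:100 into galactose -URA medium, pH 6.0.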
SARS PLP yeast = inhibitors of SARS-CoV papain-like protease in yeast; Potency, µM (highest dose often 32.9 µM), without a hit: at the highest dose activity, positive = growth rescue, hits mostly activators; AID 485353; hit rate 0.19% among 330,000; S. cerevisiae expressing SARS-CoV PLpro, growth rescue; calls by dose curve; also: 0% is about no effect; nearly all actives have a fitted effect of over 55% in size
Pf growth 48h = inhibits P. falciparum growth in the first generation, 48 h; Potency, µM (doses to about 28.7 µM), for inactives: at the highest dose activity change, negative = inhibition, hits mostly inhibitors; AID 504832; P. falciparum luciferase growth in erythrocytes, 48 h; hit rate 5.9% among 310,000; also: % is scaled to controls: 0 for no effect and ±100 for the full control effect
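A one-generation exposure of luciferase-tagged malaria parasites in RPMI 1640/Albumax erythrocyte culture, 37 C and 5% CO2. Inhibition is inferred from decreased luminescence after adding detection reagent.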
Pf growth 96h = inhibits malaria parasite growth, 96 h | AID 504834 | Potency, µM (doses to about 28.7 µM), without a hit: top-dose activity change, negative = inhibition, usual class: inhibitors | P. falciparum luciferase reporter growth, 96 h | hit rate 6.9% among 320,000; also: % is scaled to controls: 0 for no effect and ±100 for the full control effect
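Plates of compound plus infected erythrocytes (2% hematocrit, 0.05% parasitemia final) incubate 96 hours, 37 C, 5% CO2. Detection reagent added; reduced luminescence from the parasites' luciferase reporter flags inhibition.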
Active calls of the source: *; ? = inconclusive; nt = no result given. Sampled rows, rich in hits. Any-hit rate of the full collection: about 10%. Unless noted, calls follow the shape of the dose curve; as a rule, active = well fitted inhibition curve with a large enough effect; inconclusive = small, poorly fitted or top-dose-only effect, or another doubt; inactive = no such curve, though single readings can be large or run the other way. Potency is read from the fitted curve at half-maximal effect.

SMILES	NS1 inh	SARS PLP yeast	Pf growth 48h	Pf growth 96h
COc1ccc(CCN2CC(C(=O)NCCCn3nc(C)cc3C)CCC2=O)cc1 (stereo unspecified)	2%	0%	29%	29%
CCCCOC(=O)C1=C(C)NC(=O)NC1c1cccc([N+](=O)[O-])c1 (stereo unspecified)	?	4%	0%	-58%
Cc1cc(C)c2c(N)c(C(=O)c3ccc(Cl)cc3Cl)sc2n1	24%	2%	13µM*	35%
COCCC(=O)Nc1c(-c2ccccc2)c2cc(Br)ccc2[nH]c1=O	18%	5%	33%	?
Cc1nn(CCCC(=O)NC(C)c2ccccc2)c(=O)c2nn(-c3ccccc3)c(C)c12 (stereo unspecified)	-10%	-2%	?	?
O=c1[nH]c(Cc2ccccc2Cl)nc2ccccc12	nt	2%	11%	9.3µM*
O=C(O)c1cccc(NC(=S)NC(=O)c2ccncc2)c1	nt	1%	32%	9.3µM*
C=CCN1C(=O)c2ccc(C(=O)N(CC)CC(=O)Nc3ccc(OC)cc3)cc2C1=O	nt	3%	?	8%
COc1ccc(C(=O)NCC2(c3ccc(OC)c(OC)c3)CCCC2)c(OC)c1	-10%	2%	12µM*	?
O=C(NC(=S)Nc1cccc2cc(O)ccc12)c1ccco1	-12%	3%	?	-12%
NC(=O)C1CCN(c2ncc(C(F)(F)F)cc2Cl)CC1	nt	0%	5%	29%
COc1ccc(CCn2c(C)nc3c(c(=O)c4ccccc4n3C)c2=O)cc1	-4%	2%	?	4.7µM*
CC1(CN2CCC(n3c(=O)[nH]c4ccccc43)CC2)OCc2ccccc2-n2cccc21 (stereo unspecified)	nt	nt	15µM*	13µM*
Cc1cc(C)c(C)c(S(=O)(=O)N2CCC(C(=O)N3CCCCCCC3)CC2)c1C	15%	7%	-5%	?
O=C(CN1C(=O)NC2(CCCCC2)C1=O)NCCc1ccccc1	nt	1%	nt	nt
Cc1cccc(N2N=C(C(=O)N3Cc4ccccc4CC3C(N)=O)CCC2=O)c1 (stereo unspecified)	nt	3%	nt	nt
Cc1ccc(C(C(=O)NC(C)(C)C)N(CCCN2CCOCC2)C(=O)c2ccc(-c3ccccc3)[nH]2)o1 (stereo unspecified)	1%	6%	0%	23%
CN(C)S(=O)(=O)c1ccc2[nH]cc(/C=C/c3nc4ccccc4c(=O)n3-c3ccccc3)c2c1	3%	2%	9.3µM*	?
Cc1ccc(F)cc1NC(=O)CSc1nnc(CNC(=O)c2ccco2)n1C	nt	-3%	31%	-1%
CN1/C(=C\C(=O)Nc2ccc(Br)cc2)C(C)(C)c2ccccc21	-20%	-64%	-5%	24%
COc1ccc(C2=NS(=O)(=O)N(C)C(C(=O)Nc3ccc(F)cc3F)=C2)cc1	-15%	1%	30%	67%
Cc1ccc(NC(=O)C(C)Oc2ccccc2)cc1S(=O)(=O)N1CCCCCC1 (stereo unspecified)	nt	6%	6.6µM*	?
CCN1C(=NCCOC)N[C@@H](c2ccccc2)[C@H](C(=O)OC)[C@H]1C	-1%	4%	36%	8%
COc1ccc(OC)c(CN2CCN(C(=O)c3cccc(S(=O)(=O)Nc4ccc(C)cc4)c3)CC2)c1	nt	-1%	10µM*	9.3µM*
Cc1cc(C)n(CCC(=O)N/N=C/c2c(O)ccc3ccccc23)n1	-64%	-1%	6.6µM*	?
SMILES	NS1 inh	SARS PLP yeast	Pf growth 48h	Pf growth 96h
CCCn1c(=N)n(CC(O)c2ccc(C)cc2)c2ccccc21 (stereo unspecified)	-1%	1%	5.2µM*	4.1µM*
COc1ccc(CCNC(=O)CSc2ccc3ccccc3c2)cc1OC	-4%	-1%	-18%	?
CCCCOc1ccc(/C=c2\sc3ncnn3c2=O)cc1	3%	-2%	12%	1.5µM*
CCOc1ccccc1N1CCN(CC(=O)Nc2ccnn2C2CCCC2)CC1	nt	-7%	-26%	-18%
CC(=O)NC(CC(=O)Nc1ccc2c(c1)OCCO2)c1ccccc1 (stereo unspecified)	-8%	-1%	40%	64%
COc1cccc(N2CCN(C(=O)c3cc(-c4ccccc4)nc4c3cnn4C(C)C)CC2)c1	nt	8%	nt	nt
CC(C)(C)n1nnnc1C(c1ccncc1)N1CCCCCC1 (stereo unspecified)	-10%	-3%	-22%	?

From PubChem BioAssay
